# Assay outcomes deposited in PubChem BioAssay by National Center for Advancing Translational Sciences (NCATS).
# RORg inh = blocks mouse ROR gamma transcriptional activity; P51450; Drosophila S2 Gal4-RORgamma UAS-luciferase reporter, 20 h; Potency, µM (doses to about 53.6 µM), for the others: top-dose activity change, negative = inhibition, usual class: inhibitors; 310,000 tested, 5.4% active; AID 2551; further: on the % scale 0 is the no-effect control and ±100 the full control effect; nearly all actives have a fitted effect of over 60% in size
# Target sequence (P51450 whole entry, looked up, the tested form may be a part): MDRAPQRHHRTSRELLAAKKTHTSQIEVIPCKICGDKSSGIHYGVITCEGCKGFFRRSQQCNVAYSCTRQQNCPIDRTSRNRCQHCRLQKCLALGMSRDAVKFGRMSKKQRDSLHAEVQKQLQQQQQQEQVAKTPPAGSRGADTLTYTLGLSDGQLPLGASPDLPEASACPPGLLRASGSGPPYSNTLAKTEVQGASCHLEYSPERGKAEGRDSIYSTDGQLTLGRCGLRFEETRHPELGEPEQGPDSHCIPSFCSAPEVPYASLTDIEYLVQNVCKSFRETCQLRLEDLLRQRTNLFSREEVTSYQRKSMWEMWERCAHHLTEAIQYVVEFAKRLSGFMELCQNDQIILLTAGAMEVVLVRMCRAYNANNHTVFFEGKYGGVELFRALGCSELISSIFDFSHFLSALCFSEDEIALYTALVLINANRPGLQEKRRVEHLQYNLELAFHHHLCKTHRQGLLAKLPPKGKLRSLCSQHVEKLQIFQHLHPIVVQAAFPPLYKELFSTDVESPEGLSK
#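 A Gal4/UAS one-hybrid system in insect cells: metallothionein-promoter Gal4–ROR gamma fusion plus Photinus luciferase reporter. Copper sulfate 700 uM final, 20 hr ambient incubation, luminescent detection after 10 min with reagent.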
# Gal4-VP16 FLuc = Gal4-VP16 reporter inhibition counter-screen | Drosophila S2 Gal4-VP16 UAS-luciferase, luminescence, 20 h | Potency, µM (series often up to 53.6 µM), for inactives: at the highest dose activity, negative = inhibition, usual class: inhibitors | 310,000 tested, 3.5% active;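 further: Gal4-VP16 expression switched on by copper sulfate through the metallothionein promoter; on the % scale 0 is the no-effect control and ±100 the full control effect; nearly all actives have a fitted effect of over 50% in size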
# Mito fusion yeast = blocks mitochondrial division or promotes mitochondrial fusion. S. cerevisiae fusion-defective mutant growth rescue, CellTiterGlo 48 h. Potency, µM (top dose mostly 46.1 µM), for inactives: at the highest dose growth rescue (activation), most hits filed as activators. 320,000 tested, 0.23% active. AID 485298; further: % of control where 0% means no effect; nearly all actives have a fitted effect of over 45% in size
#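 S. cerevisiae fusion-defective temperature-sensitive mutants (e.g. fzo1-1, mgm1-5) grown 48 h at 37C in YPEG (ethanol/glycerol non-fermentable) medium with 23 nl compound per well; growth rescue read as CellTiterGlo luminescence.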
# uPA generation = cell surface uPA generation inhibition. AID 540303. Potency, µM (highest dose often 38.3 µM), for inactives: top-dose activity change, negative = inhibition, actives largely listed as inhibitors. 330,000 tested, 0.31% active. cell surface uPA generation assay, qHTS; active means well fitted inhibition curve with a large enough effect; inconclusive means small, poorly fitted or top-dose-only effect; inactive means no such curve, though single readings can be large or run the other way; tested in mouse RAW 264.7 cells; further: on the % scale 0 is the no-effect control and ±100 the full control effect; nearly all actives have a fitted effect of over 55% in size
# Chronic BCR inh = inhibitors of chronic active B-cell receptor signaling; ABC-DLBCL IkBa-CBG/CBR reporter, luminescence ratio, 4 h; Potency, µM (highest dose often 46.1 µM), inactives show top-dose activity change, negative = inhibition, most hits filed as inhibitors; 340,000 tested, 0.05% active; AID 493014; active means well fitted inhibition curve with a large enough effect in the signal ratio, with a control signal flat, not every such curve was filed as active; inconclusive means small, poorly fitted or top-dose-only effect, or effect the other way, or a change in a side signal; the % refers to the signal ratio;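 further: plate controls were basal doxycycline-induced cells for no effect and cells given 10 µM MG132 for full effect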
#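 Doxycycline induced both beetle luciferases in TMD8 lymphoma cells; IKK-driven degradation limits the IkappaBalpha-fused green signal, while red luminescence normalises for cell number and nonspecific effects. Compounds tested up to 46 uM, 4 hrs.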
# a7 integrin act = activates integrin-mediated alleviation for muscular dystrophy | 350,000 tested, 0.064% active | Potency, µM (titrated, usually from 38.3 µM), without a hit: at the top dose activation, hits mostly activators | alpha7betagal myoblasts, beta-gal FDG fluorescence, 48 h;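 further: 100% = response of the positive control SU9516; nearly all actives have a fitted effect of over 60% in size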
#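 alpha7betagal+/- myoblasts (passage 13, 250/well) treated 48 h at 37C with compounds at 1:260 dilution of DMSO stock. Lysed, then beta-galactosidase activity read as FDG fluorescence (ex 480/em 540) after 30 min, with pre-read for autofluorescence.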
# * = called active by the depositor; ? = inconclusive; / = no result given; [ ] = another dose, or the depositor's remark. A selection: hits, their analogues and other compounds. The true share with any hit is near 5.5%. Unless noted, the call rests on the fitted dose curve; in most records, active means well fitted curve in the direction sought with a large enough effect; inconclusive means small, poorly fitted or top-dose-only effect, or another doubt; inactive means no such curve, though single readings can be large; an effect the other way counts as inactive or inconclusive. Potency means the concentration at half of the fitted maximal effect.
SMILES,RORg inh,Gal4-VP16 FLuc,Mito fusion yeast,uPA generation,Chronic BCR inh,a7 integrin act
CCN(CC(=O)NCc1ccc(Cl)cc1)C(=O)Cc1ccc(OC)cc1,-5%,-4%,-1%,-2%,0%,7%
CCOc1cc2[nH]c(=S)n(CCc3ccc(OC)c(OC)c3)c(=O)c2cc1OCC,14%,1%,-3%,-1%,?,20%
O=C(Nc1nnc(-c2ccco2)o1)C1CCCCC1,?,?,-3%,9%,1%,2%
CC(C)n1c(=S)[nH]c2ccccc2c1=O,?,4µM*,-4%,/,?,-24%
Cc1ccc2c(c1)C1CN(C)CCC1N2C(=S)NC(=O)c1ccc(Cl)cc1Cl (stereo unspecified),0.28µM*,0.89µM*,-23%,-10%,2%,-3%
COc1cc(C(=O)NNC(=S)NC(=O)/C=C/c2ccccc2)cc(OC)c1OC,2.8µM*,4µM*,1%,0%,?,-23%
Cc1ccc(NC(=O)N2CCCC2)cc1Cl,-12%,-1%,4%,-4%,-2%,17%
C/C(=N\OCc1nc2ccccc2c(=O)n1/N=C/c1cc([N+](=O)[O-])ccc1O)c1ccccc1,10µM*,?,2%,-2%,?,39%
CC(C)c1ccc(NC(=S)NN2CCOCC2)cc1,8.9µM*,?,-5%,0%,-4%,-2%
COc1ccc(NC(=S)N2CCN(c3ccccn3)CC2)cc1,-24%,-6%,-11%,-25%,4%,14%
Cc1cc(C)cc(-n2c(C)nc3cc(C(=O)NCc4ccccc4Cl)ccc32)c1,/,/,/,/,6%,/
CCOC(=O)c1c(S(=O)(=O)N2CCC(C(=O)N3CCN(c4cccc(C)c4C)CC3)CC2)c(C)n(C)c1C,/,/,/,/,-3%,/
CC1(C)CC(=O)C(C=Nc2cccnc2/N=C/C2=C(O)CC(C)(C)CC2=O)=C(O)C1,10µM*,-13%,5%,-6%,-7%,24%
COc1ccc(NC(=O)Nc2cccs2)cc1OC,10%,9%,-1%,-8%,?,-19%
CCOc1ccc(/C=N/Nc2cc(N3CCOCC3)nc(C)n2)c(O)c1,7.1µM*,11µM*,0%,-26%,3%,-36%
O=C(c1ccc2c3n(nc2c1)-c1ccc(Cl)cc1CO3)N1CCCCC1,-11%,9%,14%,?,?,-2%
Cc1cccc(NCC(=O)NNC(=S)Nc2ccccc2)c1,11µM*,?,-8%,-2%,4%,-11%
Cc1cc(C=C2C(=O)CCCC2=O)c(C)n1-c1ccccc1,8.9µM*,-4%,0%,1%,1%,3%
CC(=O)c1ccc(NC(=S)Nc2cccc(Cl)c2C)cc1,11µM*,?,-3%,-24%,-1%,4%
COc1ccc(/C=C/c2nc3ccccc3n2Cc2ccccc2OC)cc1,14µM*,-84%,?,-14%,?,-52%
O=C(NCc1cccs1)Nc1cccc(Cl)c1,/,/,/,-3%,/,-13%
CC(C)(C)c1ccc(C(=O)NC(=O)COC(=O)CCS(=O)(=O)c2ccccc2)cc1,/,/,-1%,2%,0%,13%
Cc1ccc(NC(=S)NNC(=O)CCn2cc(C)cn2)cc1,0.28µM*,1.4µM*,-1%,/,-10%,-3%
Cc1sc2ncnc(NCC(O)c3ccccc3)c2c1C (stereo unspecified),?,16µM*,15%,0%,-1%,-10%
Oc1cccc(NC(=S)N=Nc2c(O)[nH]c3ccc(Br)cc23)c1,-40%,-7%,11%,-1%,?,0%
SMILES,RORg inh,Gal4-VP16 FLuc,Mito fusion yeast,uPA generation,Chronic BCR inh,a7 integrin act
Cn1c(CNc2cccc(C(F)(F)F)c2)n[nH]c1=S,?,-4%,-1%,7%,8%,-7%
O=C(c1ccccc1)c1coc2ccc(O)c(Cl)c12,-3%,1%,25%,-17%,?,4%
C/C(=N\OCC(=O)N/N=C/c1ccccc1O)c1cccs1,1.1µM*,2.2µM*,-5%,-7%,3%,-33%
CC(=O)Nc1ccc(S(=O)(=O)NCCc2ccc3c(c2)OCCO3)cc1,/,/,/,/,/,-3%
O=C(CCCN1C(=O)S/C(=C\C=C\c2ccccc2)C1=O)Nc1ccc(O)cc1,0.32µM*,?,3%,-5%,?,-40%
CCCC(=O)OC/C(O)=C(\C#N)c1nc2ccccc2[nH]1,4µM*,?,4%,6%,?,-65%
COc1ccc(CC(=O)Nc2cc(S(C)(=O)=O)ccc2Cl)cc1S(=O)(=O)N1CCOCC1,/,/,/,2%,/,-16%
O=c1cc(N=Nc2ccc(Cl)cc2)[nH]c(=O)[nH]1,2.5µM*,4µM*,-48%,-14%,?,-57%
CN(C)/C=C(\C#N)C(=O)N/N=C/c1ccc(Cl)cc1,1%,-7%,5%,11%,5%,1%
